Results: PubChem BioAssay (NCATS)
Results filed as inconclusive are left out. A call without a number means that no potency is given here. The source made the active and inactive calls. Calls follow the shape of the dose curve; as a rule, active = well fitted cell-killing curve with a large enough effect; inconclusive = small, poorly fitted or top-dose-only effect, or effect the other way; inactive = no such curve, though single readings can be large or run the other way.

test: qHTS of pediatric cancer cell lines to identify multiple opportunities for drug repurposing: Confirmatory screen for RD cells (AID 1347124); settings: RD rhabdomyosarcoma cell viability; series mostly up to 45.9 µM;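 also: cells exposed to compound for 48 h before viability readout; nearly all actives have a fitted effect of over 65% in size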
Description: Drug repurposing or repositioning has been offered as a strategy for drug development in oncology programs. This approach has special potential for childhood cancers and other rare or orphan diseases, where the expected return on new drug development has been a disincentive to pharmaceuticals.
In this project we exploit the poly-pharmacology of drugs to discover new indications via phenotypic screening of a panel of 19 well-characterized cell lines derived from solid tumors seen in children and adolescents. The goal is to identify approved drugs with previously unrecognized anticancer properties that has the potential to reveal new mechanisms and biological processes involved in carcinogenesis or drug resistance. We employed a titration-based paradigm (quantitative high-throughput screening or qHTS), where all compounds were tested at multiple concentrations for their effect on cell viability. Concentration-response curves (CRCs) were derived directly from the primary screen, and both potency and efficacy values were used to identify compounds with robust bioactivity profiles. We screened the NIH Chemical Genomics Center (NCGC) Pharmaceutical Collection (NPC) and Mechanism Interrogation Plate (MIPE) small molecule collections of approved and investigational compounds against these cell lines; and measured metabolically active cells after 48 hours of compound treatment as a proxy for cell viability.
Assay Submitter: Nathalia J. Martinez, National Center for Advancing Translational Sciences, National Institutes of Health, Rockville, MD, USA; email: natalia.martinez@nih.gov
[1] Shen, M et al. Quantitative high-throughput phenotypic screening of pediatric cancer cell lines identifies multiple opportunities for drug repurposing. Oncotarget 2017 Dec 19;9(4):4758-4772. PMID 29435139.
The cells were obtained from University of North Carolina (UNC), Pediatric Preclinical Testing Program (PPT), and Coriell Institute (CI).
qHTS cell viability assay:
Cells were assayed in growth media at a density of 500-1,000 cells/well. Five microliters of cells were dispensed into 1,536-well, white, solid-bottom, TC-treated plates (Greiner Bio One) using a multidrop dispenser and incubated at 37 degrees C, 5% CO2, under a humidified atmosphere for 5 hours. Twenty-three nanoliters of compounds and controls (neutral control DMSO or positive control bortezomib at final concentration of 2.3 µM) were subsequently transferred by Kalypsys pintool. For primary screens, the MIPE collection was tested at 11-point dilutions (final concentrations range from 0.78 nM to 46 µM) and the NPC collection at 8-point dilutions (final concentrations range from 0.59 nM to 46 µM). Compounds tested in follow-up screens were assayed at 11-point dilutions. Cells were incubated for 48 hours, followed by addition of 3 µL of CellTiter-Glo (Promega). After a 15 min incubation at room temperature, samples were analyzed for luminescence intensity using a ViewLux High-throughput CCD imager equipped with clear filters.
Potency is read from the fitted curve at half-maximal effect.

Compound | Potency
CN1CCN(c2ncc(-c3cc(Cl)cc(Cl)c3Cl)c(N)n2)CC1 | inactive
COc1cc2ncnc(Nc3cc(Br)c(O)c(Br)c3)c2cc1OC | inactive
C[C@@H]1C[C@H]2[C@@H]3CCC4=CC(=O)C=C[C@]4(C)[C@@]3(F)[C@@H](O)C[C@]2(C)[C@@]1(O)C(=O)CO | inactive
CC1(C)OC2CC3C4CC(F)C5=CC(=O)C=CC5(C)C4C(O)CC3(C)[C@]2(C(=O)CO)O1 (stereo not given in full) | inactive
COC(=O)[C@H](c1ccccc1Cl)N1CCc2sccc2C1 | inactive
CO[C@H]1/C=C\O[C@@]2(C)Oc3c(C)c(O)c4c(O)c(c5c(nc6cc(C)ccn65)c4c3C2=O)NC(=O)C(C)=CC=C[C@H](C)[C@H](O)[C@@H](C)[C@@H](O)[C@@H](C)[C@H](OC(C)=O)[C@H]1C | inactive
C=C1[C@H](n2cnc3c(=O)[nH]c(N)nc32)C[C@H](O)[C@H]1CO | inactive
CCC[C@H](N[C@@H](C)C(=O)N1[C@@H]2CCCC[C@H]2C[C@H]1C(=O)O)C(=O)OCC | inactive
CN[C@@H]1CN(c2ccc3c(=O)c(C(=O)O)cn(-c4nccs4)c3n2)C[C@@H]1OC | 14400 nM (active)
Cc1ccc(C(=O)N(CCCN)[C@@H](c2nc3cc(Cl)ccc3c(=O)n2Cc2ccccc2)C(C)C)cc1 | 2400 nM (active)
COc1ccc(-c2ccc3ncc4c(c3c2)n(-c2ccc(N3CCNCC3)c(C(F)(F)F)c2)c(=O)n4C)cn1 | 185 nM (active)
CCNC(=O)c1noc(-c2cc(C(C)C)c(O)cc2O)c1-c1ccc(CN2CCOCC2)cc1 | 73.7 nM (active)
Nc1ccc(-c2ccc3ncc4ccc(=O)n(-c5cccc(C(F)(F)F)c5)c4c3c2)cn1 | 233 nM (active)
CC(C)CN(C[C@H](O)[C@H](Cc1ccccc1)NC(=O)O[C@H]1CCOC1)S(=O)(=O)c1ccc(N)cc1 | inactive
CO[C@H]1/C=C\O[C@@]2(C)Oc3c(C)c(O)c4c(O)c(c(C=NN5CCN(C6CCCC6)CC5)c(O)c4c3C2=O)NC(=O)C(C)=CC=C[C@H](C)[C@H](O)[C@@H](C)[C@@H](O)[C@@H](C)[C@H](OC(C)=O)[C@H]1C | inactive
COc1cc2c(cc1Cc1cccc(Cl)c1F)c(=O)c(C(=O)O)cn2[C@H](CO)C(C)C | inactive
CC1(COc2ccc3c(c2)ncn3-c2ccc3cccc(N4CCC(N)CC4)c3n2)COC1 | inactive
N#CC(=C1Nc2ccccc2S1)c1ccnc(OCc2ccc(CN3CCOCC3)cc2)n1 | inactive
O=C1Nc2ccc(I)cc2C1=Cc1cc(Br)c(O)c(Br)c1 | inactive
CN(C)CCN(C)C(=O)c1ccc(NC(=O)Nc2ccc(-c3nc(N4CCOCC4)c4ccn(CC(F)(F)F)c4n3)cc2)cc1 | 928 nM (active)

Compound | Potency
CCC(=O)N1CCN(c2ccc(-n3c(=O)ccc4cnc5ccc(-c6cnc7ccccc7c6)cc5c43)cc2C(F)(F)F)CC1 | inactive
COc1cc([C@@H]2c3cc4c(cc3[C@@H](O[C@@H]3O[C@@H]5CO[C@@H](C)O[C@@H]5[C@H](O)[C@@H]3O)[C@H]3COC(=O)[C@H]23)OCO4)cc(OC)c1O | inactive
OCCn1cc(-c2ccc3c(c2)CCC3=NO)c(-c2ccncc2)n1 | 8510 nM (active)
CC(C)(C)c1[nH]cnc1C=c1[nH]c(=O)c(=Cc2ccccc2)[nH]c1=O | 18 nM (active)
CSc1cccc(Nc2ncc3cc(-c4c(Cl)cccc4Cl)c(=O)n(C)c3n2)c1 | 369 nM (active)
CC(C)n1c(C=C[C@H](O)C[C@H](O)CC(=O)O)c(-c2ccc(F)cc2)c2ccccc21 | 10400 nM (active)
C[C@@H]1[C@H](O)[C@@H](C)C=CC=CC=CC=CC=CC=CC=C[C@H](O[C@@H]2O[C@H](C)[C@H](O)[C@H](N)[C@@H]2O)C[C@@H]2O[C@](O)(C[C@@H](O)C[C@@H](O)[C@H](O)CC[C@@H](O)C[C@@H](O)CC(=O)O[C@H]1C)C[C@H](O)[C@@H]2C(=O)O | inactive
Cc1cc(CS(=O)(=O)c2ccccc2)cc(OCc2ccc(CN3CCC[C@H]3CO)cc2)c1 | inactive
CC[C@H](NC(=O)[C@H](C)NC)C(=O)N1C[C@@H](O)C[C@H]1Cc1c(-c2[nH]c3cc(F)ccc3c2C[C@H]2C[C@H](O)CN2C(=O)[C@H](CC)NC(=O)[C@H](C)NC)[nH]c2cc(F)ccc12 | inactive
Cc1csc(-c2nnc(Nc3ccc(Oc4ncccc4-c4ccnc(N)n4)cc3)c3ccccc23)c1 | inactive
FC(F)(F)c1ccc(C=Cc2nc(COc3ccc(CCCCn4ccnn4)cc3)co2)cc1 | 1850 nM (active)
Cc1c(C(=O)Nc2ccc(N3C[C@@H](C)O[C@@H](C)C3)nc2)cccc1-c1ccc(OC(F)(F)F)cc1 | inactive
COc1cc(CNC(=O)CCCCC=CC(C)C)ccc1O | inactive
O=C1NC(=O)C(c2cnc3ccccn23)=C1c1cn2c3c(cccc13)CN(C(=O)N1CCOCC1)CC2 | inactive
Cc1cnc(-c2cc(N3CCN(C(=O)CCS(C)(=O)=O)CC3)ncc2Cl)c(C)c1 | inactive
CCC[C@H](Nc1nc(-c2ccc(NC(=O)NCC)c(OC)c2)ncc1C)c1cccnc1 | 147 nM (active)
CCC(=O)OCC(=O)[C@@]1(OC(=O)CC)[C@@H](C)C[C@@H]2[C@H]3CCC4=CC(=O)C=C[C@]4(C)[C@@]3(F)[C@@H](O)C[C@@]21C | inactive
Cc1ccc(C(=O)N(CCCN)[C@@H](c2oc3cc(Cl)ccc3c(=O)c2Cc2ccccc2)C(C)C)cc1 | 16.5 nM (active)
CON(C)C(=O)N1N=C(c2cc(F)ccc2F)S[C@]1(CCCN)c1ccccc1 | 46.5 nM (active)
CCC(c1ccc(O)cc1)C(CC)c1ccc(O)cc1 (stereo not given) | 10400 nM (active)
